Results from PubChem BioAssay (NCATS).
Values without a mark were called inactive. Results filed as inconclusive are left out. A call without a number means that no potency is given here. Activity calls are given as the source filed them. Unless noted, calls follow the shape of the dose curve; as a rule, active = well fitted curve in the direction sought with a large enough effect; inconclusive = small, poorly fitted or top-dose-only effect, or another doubt; inactive = no such curve, though single readings can be large; an effect the other way counts as inactive or inconclusive.

What was measured:
[1] = Counterscreen qHTS for small molecule stabilizers of the endoplasmic reticulum resident proteome: GLuc-NoTag assay (AID 1508627);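 also: SH-SY5Y cells given compound then 100 nM thapsigargin to empty ER calcium; series mostly up to about 76 µM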
In short: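 Luminescence of Gaussia luciferase secreted into the medium (coelenterazine, 0.07x final, unlysed cells) was the read-out. Human SH-SY5Y neuroblastoma cells constitutively secreting untagged GLuc received compound for 19 h, then 100 nM thapsigargin for 4 h.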

[2] = Primary qHTS for small molecule stabilizers of the endoplasmic reticulum resident proteome: Secreted ER Calcium Modulated Protein (SERCaMP) assay (AID 1508630)
In short: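 GLuc-SERCaMP-expressing SH-SY5Y cells, pretreated 16 h with compound, are challenged with thapsigargin to empty ER calcium stores; after 4 h, coelenterazine is added directly to the medium and luminescence is imaged.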

[3] = molecular target: Cytochrome P450 1A2 (Homo sapiens) (UniProt P05177); experiment: p450-cyp1a2 (AID 410; calls by dose curve; also: potency is read from the fitted curve at half-maximal effect)
Sequence of Cytochrome P450 1A2 (Homo sapiens) (P05177 whole entry, looked up): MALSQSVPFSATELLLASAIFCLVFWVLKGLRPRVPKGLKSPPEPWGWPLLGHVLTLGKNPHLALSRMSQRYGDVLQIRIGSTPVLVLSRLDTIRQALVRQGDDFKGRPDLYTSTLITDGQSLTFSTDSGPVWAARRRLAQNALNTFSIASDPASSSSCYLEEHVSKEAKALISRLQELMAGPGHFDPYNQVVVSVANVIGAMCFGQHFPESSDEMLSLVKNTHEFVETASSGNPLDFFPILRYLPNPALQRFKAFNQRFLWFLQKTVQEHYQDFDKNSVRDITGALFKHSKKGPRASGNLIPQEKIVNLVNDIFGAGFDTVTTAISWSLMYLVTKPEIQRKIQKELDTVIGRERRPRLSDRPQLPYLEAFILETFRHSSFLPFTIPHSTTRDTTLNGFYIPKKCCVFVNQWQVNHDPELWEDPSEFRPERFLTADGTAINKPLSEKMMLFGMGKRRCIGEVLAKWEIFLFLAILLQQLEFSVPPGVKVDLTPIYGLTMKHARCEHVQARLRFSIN
In short: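 20nM CYP1A2 with 100uM Luciferin-ME (at Km) in 100mM KPO4; compound preincubated 10 min, NADPH regeneration added, 60 min at room temperature. Luciferin quantified by luminescence after detection reagent; normalized to 57 uM furafylline.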

[4] = molecular target: Glucocorticoid receptor (Homo sapiens) (UniProt P04150); experiment: GR-GFP Redistribution (AID 450;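 active = compounds whose dose series gives a full or clear partial fitted curve of increased nuclear translocation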; also: potency is read from the fitted curve at half-maximal effect); conditions: U2OS GR-GFP nuclear translocation, laser cytometry, 2 h
Sequence of Glucocorticoid receptor (Homo sapiens) (P04150 whole entry, looked up, the tested form may be a part): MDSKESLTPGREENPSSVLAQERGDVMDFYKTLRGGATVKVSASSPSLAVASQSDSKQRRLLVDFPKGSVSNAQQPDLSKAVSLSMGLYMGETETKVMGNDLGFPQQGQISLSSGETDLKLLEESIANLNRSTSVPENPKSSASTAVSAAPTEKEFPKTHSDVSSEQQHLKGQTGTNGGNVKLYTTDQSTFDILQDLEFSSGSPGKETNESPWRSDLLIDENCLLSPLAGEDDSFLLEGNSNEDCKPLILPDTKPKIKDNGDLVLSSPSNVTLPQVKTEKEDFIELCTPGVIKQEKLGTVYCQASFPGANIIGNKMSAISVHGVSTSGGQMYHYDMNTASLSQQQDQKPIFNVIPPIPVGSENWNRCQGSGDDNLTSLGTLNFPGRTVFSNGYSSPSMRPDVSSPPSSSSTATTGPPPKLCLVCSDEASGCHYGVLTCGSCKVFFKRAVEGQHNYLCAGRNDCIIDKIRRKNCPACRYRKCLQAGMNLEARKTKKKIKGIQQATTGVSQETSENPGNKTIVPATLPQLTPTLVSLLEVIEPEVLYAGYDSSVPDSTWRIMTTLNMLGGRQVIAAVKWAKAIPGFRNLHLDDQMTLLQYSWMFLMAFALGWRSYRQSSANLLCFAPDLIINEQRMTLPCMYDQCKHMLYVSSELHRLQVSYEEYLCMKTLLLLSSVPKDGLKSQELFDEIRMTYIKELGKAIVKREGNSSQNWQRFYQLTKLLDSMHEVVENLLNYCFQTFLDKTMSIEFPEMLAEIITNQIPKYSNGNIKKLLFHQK

[5] = molecular target: Glucocorticoid receptor (Homo sapiens) (UniProt P04150); experiment: GR-EFC Redistribution (AID 451; calls by dose curve; also: potency is read from the fitted curve at half-maximal effect); conditions: CHO-K1 GR-EFC translocation, beta-gal luminescence, 2 h
In short: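 Translocation of GR-ED fusion to nuclear EA restores b-gal, read by luminescence after 1 h room-temperature detection. Engineered CHO-K1 biosensor cells, 1,000/well, exposed 2 h at 37 C to titrations up to 46 uM final.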

[6] = molecular target: Ubiquitin carboxyl-terminal hydrolase 1 (Homo sapiens) (UniProt O94782); experiment: Inhibitors of USP1/UAF1: Pilot qHTS (AID 504865);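 also: rhodamine fluorescence freed from ubiquitin-rhodamine substrate followed over time; top concentration of the series differs between compounds; nearly all actives have a fitted effect of over 35% in size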
Sequence of Ubiquitin carboxyl-terminal hydrolase 1 (Homo sapiens) (O94782 whole entry, looked up): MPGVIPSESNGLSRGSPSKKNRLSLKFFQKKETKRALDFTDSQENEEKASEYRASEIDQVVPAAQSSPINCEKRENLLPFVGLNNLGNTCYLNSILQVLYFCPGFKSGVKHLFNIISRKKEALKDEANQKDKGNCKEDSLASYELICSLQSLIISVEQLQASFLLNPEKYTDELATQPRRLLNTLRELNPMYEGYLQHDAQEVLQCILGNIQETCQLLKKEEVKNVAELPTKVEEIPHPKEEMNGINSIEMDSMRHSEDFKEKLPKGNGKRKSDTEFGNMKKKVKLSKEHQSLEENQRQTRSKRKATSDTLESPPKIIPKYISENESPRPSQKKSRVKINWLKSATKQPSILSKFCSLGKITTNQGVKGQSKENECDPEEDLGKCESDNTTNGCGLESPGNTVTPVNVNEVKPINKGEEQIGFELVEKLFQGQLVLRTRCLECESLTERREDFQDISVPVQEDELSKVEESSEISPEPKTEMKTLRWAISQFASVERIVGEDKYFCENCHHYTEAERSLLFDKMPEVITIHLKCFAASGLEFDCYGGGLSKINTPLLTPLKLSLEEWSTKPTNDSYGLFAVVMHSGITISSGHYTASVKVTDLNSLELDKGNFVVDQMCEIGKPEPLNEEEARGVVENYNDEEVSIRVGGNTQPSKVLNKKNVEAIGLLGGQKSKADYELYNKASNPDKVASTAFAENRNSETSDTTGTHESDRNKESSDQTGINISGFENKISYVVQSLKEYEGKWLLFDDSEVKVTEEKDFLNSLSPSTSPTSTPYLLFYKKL
In short: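 Enzyme-free wells gave the negative control, while test wells held 1nM USP1/UAF1 preincubated with compound for 15 min at room temperature. Ub-Rho at 150nM final started the reaction, and fluorescence at 480/540 nm was recorded kinetically.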

[7] = molecular target: DNA dC->dU-editing enzyme APOBEC-3G (Homo sapiens) (UniProt Q9HC16); experiment: qHTS for inhibitors of Vif-A3G interactions: Validation (AID 588379)
Sequence of DNA dC->dU-editing enzyme APOBEC-3G (Homo sapiens) (Q9HC16 whole entry, looked up): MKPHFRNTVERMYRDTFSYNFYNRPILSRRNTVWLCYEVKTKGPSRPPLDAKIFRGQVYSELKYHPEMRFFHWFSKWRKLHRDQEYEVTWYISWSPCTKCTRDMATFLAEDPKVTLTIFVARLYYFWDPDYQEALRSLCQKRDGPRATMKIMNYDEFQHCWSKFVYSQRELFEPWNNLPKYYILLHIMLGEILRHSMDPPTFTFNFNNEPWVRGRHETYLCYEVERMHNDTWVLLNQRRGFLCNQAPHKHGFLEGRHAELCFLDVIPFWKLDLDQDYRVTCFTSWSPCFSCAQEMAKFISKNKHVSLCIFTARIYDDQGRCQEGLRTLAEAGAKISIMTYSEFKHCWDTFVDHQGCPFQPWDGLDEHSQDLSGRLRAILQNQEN
In short: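 HeLa cells stably expressing Vif and A3G-eYFP, 700 cells/well, incubated overnight at 37 deg C, then exposed to compound overnight at 37 deg C. Inhibition of Vif-mediated degradation read as increased yellow fluorescence (Ex 488/Em 500-530) by laser-scanning cytometry.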

Row | Structure (SMILES) | Potency [1] | Potency [2] | Potency [3] | Potency [4] [µM] | Potency [5] [µM] | Potency [6] | Potency [7]
1 | CC(C)[C@]1(O)[C@@H](OC(=O)c2ccc[nH]2)[C@@]2(O)[C@@]3(C)C[C@]4(O)O[C@@]5([C@H](O)[C@@H](C)CC[C@]35O)[C@@]2(O)C41C | inactive | inactive |  |  |  |  | 
2 | O=C1/C(=C\c2ccccc2)C[C@@]2(O)[C@H]3Cc4ccc(O)c5c4[C@@]2(CCN3CC2CC2)[C@@H]1O5 |  | inactive | 31.6 µM (active) | > 46 | > 46 | inactive | inactive
